SMILES strings stand for the structures. The source made the active and inactive calls. Unless noted, the rule behind the calls is not given here.

Assay [1] in a line: kinase inhibitors against Plasmodium liver-stage infection, cell-based, known kinase inhibitor set, luminescence, hepatoma host viability (AID 624392).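 Note: infected cells incubated roughly two days before readout.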 The conditions noted are these: Plasmodium liver stage in hepatoma cells, luciferase luminescence, concentration not given here; liver cell % of control: measured here: host liver cell viability; parasite % of control: stronger effect = lower value.

Assay [2] can be described thus: modulators of glucocorticoid suppression of NF-kB, cell-based, luciferase, IL-1B stimulus, dexamethasone (AID 624486).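 For percent of negative control (+Dex): 100% = mean signal of vehicle control wells on the plate.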 The note with it: NF-kB luciferase reporter, IL-1B + dexamethasone, luminescence; percent of negative control (+Dex): actives lie on both sides, concentration not given here; z-score: measured here: IL-1B alone, no Dex.
Assay [3] is described as follows: kinase inhibitors altering Pseudomonas killing of worms, whole organism (AID 651566).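 Note: tested at 14 µM; sign flipped so higher z means a lower ratio.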 The note with it: C. elegans killed by P. aeruginosa, survival ratio.
Assay [4] in a line: activators of macrophage pro-inflammatory response, cell-based, murine, luminescence (AID 652131). The note with it: murine macrophage pro-inflammatory reporter, stronger effect = higher value.
The target in assay [5] is Cellular tumor antigen p53 (Homo sapiens) (UniProt P04637). As to the kind of experiment: kinase inhibitors altering GFP-p53 stability in HPV16-positive cells, imaging, known kinase inhibitor set, EGFP/DsRed ratio (AID 1053116).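 Note: cells exposed to compounds for 24 h at 37 °C before reading.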 The conditions noted are these: stronger effect = higher value; EGFP object count: measured here: GFP-p53 positive objects count.
Sequence of Cellular tumor antigen p53 (Homo sapiens) (P04637 whole entry, looked up): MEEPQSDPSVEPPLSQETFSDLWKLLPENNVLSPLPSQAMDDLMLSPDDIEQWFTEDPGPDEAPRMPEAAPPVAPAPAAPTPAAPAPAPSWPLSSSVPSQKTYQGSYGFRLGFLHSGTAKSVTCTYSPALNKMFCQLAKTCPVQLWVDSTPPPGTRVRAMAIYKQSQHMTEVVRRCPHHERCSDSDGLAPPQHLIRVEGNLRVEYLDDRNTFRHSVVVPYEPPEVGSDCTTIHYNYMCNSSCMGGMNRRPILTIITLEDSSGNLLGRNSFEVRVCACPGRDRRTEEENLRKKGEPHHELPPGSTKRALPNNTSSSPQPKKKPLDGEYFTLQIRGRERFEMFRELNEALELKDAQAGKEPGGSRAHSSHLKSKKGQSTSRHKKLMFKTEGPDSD
The nature of assay [6]: IRF3 reporter activation in THP-1 macrophages, cell-based, PMA-stimulated THP-1, luminescence (AID 1053176). The note with it: PMA-differentiated THP-1, IRF3 reporter luminescence; stronger effect = higher value.
Assay [7] in a line: survival rescue of mitochondrial mutant cells in low glucose, primary screen, MELAS cybrids, Rieske KO mouse fibroblasts, CellTiter-Glo (AID 1508586;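 active = mean z-score across replicates of 1.96 or higher in either the MELAS or the Rieske mutant cell line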;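 note: z relative to plate mean and SD of compound and empty wells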).
Setting [8] is: MELAS cybrid survival, CellTiter-Glo 48 h, stronger effect = higher value.
[9] abbreviates: Rieske KO mouse fibroblast survival, CellTiter-Glo 72 h.

In turn, `CCCN1CCC=C(c2ccc(Nc3nc(Nc4ccccc4C(N)=O)c4cc[nH]c4n3)c(C)c2)C1` showed a liver cell % of control in assay [1] of 86.8%. For the same compound, the parasite % of control in assay [1] was 580% (inactive). Also, in assay [2], the percent of negative control (+Dex) is 88% (inactive). Also, the z-score in assay [2] is -0.67; in assay [3], 0.47 (inactive); in assay [4], -1.61 (inactive); in assay [7] (setting [8]), -0.329 (inactive); in assay [7] (setting [9]), 0.0526. In addition, in assay [5], the EGFP object count amounted to 4. For the same compound, the EGFP/DsRed ratio in assay [5] is 0.193 (inactive). Besides, the fraction signal in assay [6] is 0 (inactive).

For `CCOc1nccc2c1nc(-c1nonc1N)n2CC`, in assay [1], the liver cell % of control worked out at 107%. For the same compound, the parasite % of control in assay [1] is 176% (inactive). For the same compound, the percent of negative control (+Dex) in assay [2] was 86% (inactive). The z-score was -0.885 in assay [2]; 0.225 (inactive) in assay [3]; 0.153 (inactive) in assay [4]; -0.642 (inactive) in assay [7] (setting [8]); -0.113 in assay [7] (setting [9]). The EGFP object count in assay [5] came to 4.5. Besides, the EGFP/DsRed ratio in assay [5] was 0.429 (inactive). In addition, the fraction signal in assay [6] is 0 (inactive).

Compound `COC1CCC2NC3C4NC5CCC(OC)CC5C4C4C(=O)NC(=O)C4C3C2C1` (centres undefined) had a liver cell % of control in assay [1] of 93.4%. In addition, the parasite % of control in assay [1] is 178% (inactive). For the same compound, the percent of negative control (+Dex) in assay [2] was 106% (inactive). Besides, the z-score in assay [2] was 1.79; in assay [3] it was 0.155 (inactive); in assay [4] it was -0.67 (inactive); in assay [7] (setting [8]), -0.302 (inactive); in assay [7] (setting [9]), 0.67. In assay [5], the EGFP object count was determined as 3. For the same compound, the EGFP/DsRed ratio in assay [5] was 0.0486 (inactive). Also, the fraction signal in assay [6] is -0.005 (inactive).

`COc1cccc(-n2nc(C)c3c(N/N=C(\C)c4ccncc4)ncnc32)c1`: the liver cell % of control in assay [1] is 114%. In addition, in assay [1], the parasite % of control was 124% (inactive). Besides, the percent of negative control (+Dex) in assay [2] is 100% (inactive). The z-score in assay [2] was 0.765; in assay [3], 0.74 (inactive); in assay [4], -0.201 (inactive); in assay [7] (setting [8]), -0.775 (inactive); in assay [7] (setting [9]) it was -0.494. Also, the EGFP object count in assay [5] was 2. Also, the EGFP/DsRed ratio in assay [5] was 0.0826 (inactive). In addition, in assay [6], the fraction signal is -0.0005 (inactive).

In turn, `Fc1ccc(-c2nn3ncccc3c2-c2ccnc(Nc3ccc4c(c3)OCCO4)n2)cc1` displayed a liver cell % of control in assay [1] of 90.5%. Moreover, the parasite % of control in assay [1] was 13.9% (inactive). Also, the percent of negative control (+Dex) in assay [2] was 100% (inactive). Also, the z-score in assay [2] was -1.27; in assay [3], -0.41 (inactive); in assay [4] it was -0.769 (inactive); in assay [7] (setting [8]) it was -0.754 (inactive); in assay [7] (setting [9]), -0.424. Moreover, in assay [5], the EGFP object count came to 3. The EGFP/DsRed ratio in assay [5] is 0.08 (inactive). The fraction signal in assay [6] is -0.003 (inactive).

The compound `CC1=C(C(=O)Nc2ccc3[nH]ncc3c2)C(c2ccc(F)cc2)NC(=O)N1` (centres undefined) yielded a liver cell % of control in assay [1] of 105%. Further, the parasite % of control in assay [1] is 158% (inactive). In assay [2], the percent of negative control (+Dex) was 100% (inactive). The z-score is 0.22 in assay [2]; 0.64 (inactive) in assay [3]; -0.296 (inactive) in assay [4]; 0.62 (inactive) in assay [7] (setting [8]); -0.219 in assay [7] (setting [9]). Besides, in assay [5], the EGFP object count came out at 3.5. The EGFP/DsRed ratio in assay [5] is 0.352 (inactive). Moreover, the fraction signal in assay [6] was 0.0035 (inactive).

`NS(=O)(=O)c1ccc(N=Nc2c(O)[nH]c3ccc(Cl)cc23)cc1` returned a liver cell % of control in assay [1] of 91.6%. Also, in assay [1], the parasite % of control was 111% (inactive). Moreover, the percent of negative control (+Dex) in assay [2] was 112% (inactive). Further, the z-score in assay [2] was 0.905; in assay [3], 0.005 (inactive); in assay [4], 0.24 (inactive); in assay [7] (setting [8]), 1.43 (inactive); in assay [7] (setting [9]) it was -0.311. Further, in assay [5], the EGFP object count came to 6.5. The EGFP/DsRed ratio in assay [5] was 0.227 (inactive). For the same compound, the fraction signal in assay [6] was 0.0005 (inactive).

On to `Cc1cc(Cl)cc2c(N=Nc3ccc(S(N)(=O)=O)cc3)c(O)[nH]c12`, for which, in assay [1], the liver cell % of control was 94.4%. For the same compound, the parasite % of control in assay [1] is 139% (inactive). The percent of negative control (+Dex) in assay [2] was 100% (inactive). The z-score in assay [2] is 0.945; in assay [3], -0.145 (inactive); in assay [4], -0.3 (inactive); in assay [7] (setting [8]), 0.0201 (inactive); in assay [7] (setting [9]), -0.605. In addition, in assay [5], the EGFP object count is 2.5. For the same compound, the EGFP/DsRed ratio in assay [5] was 0.092 (inactive). Besides, the fraction signal in assay [6] is -0.0045 (inactive).

In turn, `CCn1c(-c2nonc2N)nc2c(N3CCCC3)nccc21` showed a liver cell % of control in assay [1] of 90.8%. In addition, in assay [1], the parasite % of control is 137% (inactive). In addition, the percent of negative control (+Dex) in assay [2] is 80.5% (inactive). In addition, the z-score in assay [2] was -0.655; in assay [3], -0.89 (inactive); in assay [4] it was 1.27 (inactive); in assay [7] (setting [8]), 0.113 (inactive); in assay [7] (setting [9]), -0.0304. Further, in assay [5], the EGFP object count was found to be 3. For the same compound, the EGFP/DsRed ratio in assay [5] is 0.0699 (inactive). For the same compound, the fraction signal in assay [6] was -0.004 (inactive).

`COC(=O)c1cncc(/C=C/c2c(C)cc(O)cc2C)c1` yielded a liver cell % of control in assay [1] of 108%. In addition, the parasite % of control in assay [1] was 131% (inactive). Besides, the percent of negative control (+Dex) in assay [2] was 108% (inactive). Also, the z-score is 1.96 in assay [2]; 0.295 (inactive) in assay [3]; -0.608 (inactive) in assay [4]; 0.159 (inactive) in assay [7] (setting [8]); 0.14 in assay [7] (setting [9]). For the same compound, the EGFP object count in assay [5] was 4.5. Besides, the EGFP/DsRed ratio in assay [5] is 0.286 (inactive). For the same compound, the fraction signal in assay [6] is -0.0065 (inactive).

The compound `COc1ccc2c(-c3ccnc(Nc4cccc(OC(F)(F)F)c4)n3)cnn2n1` gave a liver cell % of control in assay [1] of 77.9%. Moreover, the parasite % of control in assay [1] was 166% (inactive). Also, the percent of negative control (+Dex) in assay [2] is 91% (inactive). Moreover, the z-score is -0.08 in assay [2]; -0.6 (inactive) in assay [3]; -0.916 (inactive) in assay [4]; 0.611 (inactive) in assay [7] (setting [8]); -0.245 in assay [7] (setting [9]). Further, in assay [5], the EGFP object count was 5.5. In addition, the EGFP/DsRed ratio in assay [5] is 0.0552 (inactive). Also, the fraction signal in assay [6] was -0.005 (inactive).

In turn, `Nc1nccc(-c2c(-c3ccc(F)cc3)nn3cc(C(F)(F)F)ccc23)n1` yielded a liver cell % of control in assay [1] of 111%. Further, the parasite % of control in assay [1] is 130% (inactive). Besides, in assay [2], the percent of negative control (+Dex) is 107% (inactive). Also, the z-score in assay [2] is 1.32; in assay [3], -0.745 (inactive); in assay [4], -0.016 (inactive); in assay [7] (setting [8]) it was -0.218 (inactive); in assay [7] (setting [9]), -0.148. For the same compound, in assay [5], the EGFP object count turned out to be 5.5. The EGFP/DsRed ratio in assay [5] is 0.148 (inactive). Besides, the fraction signal in assay [6] was -0.0075 (inactive).

In assay [1], `COC(=O)Nc1nc2ccc(S(=O)(=O)c3ccc(NC(=O)Nc4cc(C(F)(F)F)ccc4F)cc3)cc2[nH]1` came in with a liver cell % of control of 80%. Further, the parasite % of control in assay [1] was 100% (inactive). Also, the percent of negative control (+Dex) in assay [2] is 86.5% (inactive). Moreover, the z-score in assay [2] was 0.105; in assay [3] it was -0.105 (inactive); in assay [4], 2.68 (inactive); in assay [7] (setting [8]), 0.00101 (inactive); in assay [7] (setting [9]), -0.437. Besides, in assay [5], the EGFP object count amounted to 1.5. In addition, the EGFP/DsRed ratio in assay [5] was 0.00404 (inactive). The fraction signal in assay [6] was 0 (inactive).

The compound `CN(C)c1ccc2[nH]c(O)c(C=Nc3ccc(S(N)(=O)=O)cc3)c2c1` came in with a liver cell % of control in assay [1] of 88.2%. Besides, the parasite % of control in assay [1] is 103% (inactive). For the same compound, the percent of negative control (+Dex) in assay [2] is 93% (inactive). The z-score in assay [2] is 0.245; in assay [3], 0.065 (inactive); in assay [4], 0.675 (inactive); in assay [7] (setting [8]) it was 1.57 (inactive); in assay [7] (setting [9]), -0.102. In addition, the EGFP object count in assay [5] came to 6.5. Moreover, in assay [5], the EGFP/DsRed ratio was 0.209 (inactive). In addition, the fraction signal in assay [6] is -0.008 (inactive).
